Reference: PubChem BioAssay (NCATS)
Inconclusive results are not listed. Active and inactive are the calls of the source. Unless noted, calls follow the shape of the dose curve; as a rule, active = well fitted curve in the direction sought with a large enough effect; inconclusive = small, poorly fitted or top-dose-only effect, or another doubt; inactive = no such curve, though single readings can be large; an effect the other way counts as inactive or inconclusive.

What was measured:
[1] = NS1 protein of Zika virus - qHTS assay to identify small molecule inhibitors in human HEK 293 cells (AID 1347053);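 also: plate controls were infected untreated cells for no effect and uninfected cells for full effect; nearly all actives have a fitted effect of over 55% in size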
Outline: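 TR-FRET signal from two anti-ZIKV NS1 antibodies quantified NS1 in HEK 293 cells 24 h after MR766 infection at MOI = 0.5; compounds were added 1 h before virus. Uninfected cells and infected cells defined the NS1 normalization range.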

[2] = target: T1, Tyrosine-protein phosphatase non-receptor type substrate 1 (Homo sapiens) + Leukocyte surface antigen CD47 (Homo sapiens) (UniProt P78324+Q08722); assay: CD47-SIRPalpha protein protein interaction - Alpha assay qHTS validation (AID 1347059);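 also: bead proximity luminescence from CD47 binding SIRPalpha after compound preincubation with SIRPalpha; % is scaled to controls: 0 for no effect and ±100 for the full control effect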
T1 sequence (P78324 whole entry, looked up): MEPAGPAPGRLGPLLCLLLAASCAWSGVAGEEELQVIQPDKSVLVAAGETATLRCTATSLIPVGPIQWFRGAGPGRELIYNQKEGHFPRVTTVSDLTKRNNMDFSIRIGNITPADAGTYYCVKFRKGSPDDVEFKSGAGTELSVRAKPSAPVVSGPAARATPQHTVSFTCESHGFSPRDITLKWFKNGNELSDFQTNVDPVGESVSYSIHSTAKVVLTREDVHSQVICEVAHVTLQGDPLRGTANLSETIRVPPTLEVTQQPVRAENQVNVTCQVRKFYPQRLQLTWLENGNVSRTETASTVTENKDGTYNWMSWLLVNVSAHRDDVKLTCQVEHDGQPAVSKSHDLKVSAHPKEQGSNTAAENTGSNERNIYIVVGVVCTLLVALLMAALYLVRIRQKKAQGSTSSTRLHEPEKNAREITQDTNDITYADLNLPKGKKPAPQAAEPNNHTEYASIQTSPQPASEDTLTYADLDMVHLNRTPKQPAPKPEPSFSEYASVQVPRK
T1 sequence (Q08722 whole entry, looked up): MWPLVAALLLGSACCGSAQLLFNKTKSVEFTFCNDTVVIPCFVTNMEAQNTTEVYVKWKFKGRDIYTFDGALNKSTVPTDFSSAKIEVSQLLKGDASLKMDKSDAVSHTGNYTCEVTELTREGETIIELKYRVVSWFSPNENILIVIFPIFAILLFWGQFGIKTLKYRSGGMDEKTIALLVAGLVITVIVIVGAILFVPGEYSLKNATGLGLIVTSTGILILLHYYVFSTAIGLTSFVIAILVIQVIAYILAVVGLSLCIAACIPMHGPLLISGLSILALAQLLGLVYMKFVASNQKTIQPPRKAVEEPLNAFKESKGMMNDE
Outline: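 SIRPalpha-biotin 25 nM + cpd, 30 min RT, dark; add CD47-His 12.5 nM, 30 min; add Ni-NTA/SAV beads 10 ug/mL, 30 min; AlphaScreen. Buffer PBS pH 7.4 + 0.05% IGEPAL CA-630. Non-biotinylated SIRPalpha as control inhibitor.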

[3] = target: Parathyroid hormone/parathyroid hormone-related peptide receptor (Homo sapiens) (UniProt Q03431); assay: qHTS for PTHR1 Agonists: Optimization Screen against the NCGC LOPAC library (AID 1347079);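 also: GloSensor cAMP luminescence in HEK-293 GP2 cells expressing human PTHR1 with IBMX; 0% is about no effect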
Sequence of Parathyroid hormone/parathyroid hormone-related peptide receptor (Homo sapiens) (Q03431 whole entry, looked up): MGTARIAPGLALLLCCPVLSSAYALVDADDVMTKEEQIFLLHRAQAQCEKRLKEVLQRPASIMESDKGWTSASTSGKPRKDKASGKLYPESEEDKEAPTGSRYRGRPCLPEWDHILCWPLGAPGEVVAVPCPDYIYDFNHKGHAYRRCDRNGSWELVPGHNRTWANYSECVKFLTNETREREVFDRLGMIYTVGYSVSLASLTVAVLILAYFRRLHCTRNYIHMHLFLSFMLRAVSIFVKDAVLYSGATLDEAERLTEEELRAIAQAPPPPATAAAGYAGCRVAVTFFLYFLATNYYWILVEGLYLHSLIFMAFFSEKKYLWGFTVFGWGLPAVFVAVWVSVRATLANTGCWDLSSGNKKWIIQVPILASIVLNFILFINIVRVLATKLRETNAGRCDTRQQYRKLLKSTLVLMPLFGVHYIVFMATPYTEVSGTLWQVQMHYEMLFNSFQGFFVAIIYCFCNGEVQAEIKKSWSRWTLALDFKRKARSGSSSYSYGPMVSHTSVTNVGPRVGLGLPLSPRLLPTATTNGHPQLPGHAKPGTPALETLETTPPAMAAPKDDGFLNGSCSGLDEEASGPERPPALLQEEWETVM
Outline: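 Signal increase flags agonism. GP2 cells, derived from HEK-293, express human PTHR1 and a GloSensor cAMP construct.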

[4] = target: N-terminal Xaa-Pro-Lys N-methyltransferase 1 (Homo sapiens) (UniProt Q9BV86); assay: qHTS Assay for Inhibitors of N-terminal methyltransferase 1 (NTMT1): LOPAC validation of the NTMT1 SAHH-coupled ThioGlo3 Assay (AID 1347143);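 also: SAH from peptide methylation measured as thiol fluorescence via SAHH coupling and ThioGlo3; nearly all actives have a fitted effect of over 70% in size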; also: potency is read from the fitted curve at half-maximal effect
Sequence of N-terminal Xaa-Pro-Lys N-methyltransferase 1 (Homo sapiens) (Q9BV86 whole entry, looked up): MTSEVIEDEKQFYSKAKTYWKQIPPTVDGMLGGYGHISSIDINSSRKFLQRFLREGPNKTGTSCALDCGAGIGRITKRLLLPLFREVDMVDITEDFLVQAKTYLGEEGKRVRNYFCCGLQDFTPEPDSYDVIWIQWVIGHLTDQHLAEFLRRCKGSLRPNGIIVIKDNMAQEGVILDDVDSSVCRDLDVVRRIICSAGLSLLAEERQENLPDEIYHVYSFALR
Outline: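 Steps: dispense 125nM NTMT1; pin-transfer test compounds at several concentrations, with 1uM RCC1-6 peptide as control; incubate 1 min; start with reagent holding 100uM SAM, 10uM SAHH, 15uM ThioGlo3; read at 0 and 30 min.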

[5] = target: Lysine-specific demethylase 5B (Homo sapiens) (UniProt Q9UGL1); assay: Optimization screen for KDM5B Histone Demethylases FDH coupled qHTS against the LOPAC library (AID 1347166); details: KDM5B demethylation, FDH-coupled NADH fluorescence (FDH is formaldehyde dehydrogenase); at 57.5 µM (top of the series); also: 0% is about no effect
Sequence of Lysine-specific demethylase 5B (Homo sapiens) (Q9UGL1 whole entry, looked up): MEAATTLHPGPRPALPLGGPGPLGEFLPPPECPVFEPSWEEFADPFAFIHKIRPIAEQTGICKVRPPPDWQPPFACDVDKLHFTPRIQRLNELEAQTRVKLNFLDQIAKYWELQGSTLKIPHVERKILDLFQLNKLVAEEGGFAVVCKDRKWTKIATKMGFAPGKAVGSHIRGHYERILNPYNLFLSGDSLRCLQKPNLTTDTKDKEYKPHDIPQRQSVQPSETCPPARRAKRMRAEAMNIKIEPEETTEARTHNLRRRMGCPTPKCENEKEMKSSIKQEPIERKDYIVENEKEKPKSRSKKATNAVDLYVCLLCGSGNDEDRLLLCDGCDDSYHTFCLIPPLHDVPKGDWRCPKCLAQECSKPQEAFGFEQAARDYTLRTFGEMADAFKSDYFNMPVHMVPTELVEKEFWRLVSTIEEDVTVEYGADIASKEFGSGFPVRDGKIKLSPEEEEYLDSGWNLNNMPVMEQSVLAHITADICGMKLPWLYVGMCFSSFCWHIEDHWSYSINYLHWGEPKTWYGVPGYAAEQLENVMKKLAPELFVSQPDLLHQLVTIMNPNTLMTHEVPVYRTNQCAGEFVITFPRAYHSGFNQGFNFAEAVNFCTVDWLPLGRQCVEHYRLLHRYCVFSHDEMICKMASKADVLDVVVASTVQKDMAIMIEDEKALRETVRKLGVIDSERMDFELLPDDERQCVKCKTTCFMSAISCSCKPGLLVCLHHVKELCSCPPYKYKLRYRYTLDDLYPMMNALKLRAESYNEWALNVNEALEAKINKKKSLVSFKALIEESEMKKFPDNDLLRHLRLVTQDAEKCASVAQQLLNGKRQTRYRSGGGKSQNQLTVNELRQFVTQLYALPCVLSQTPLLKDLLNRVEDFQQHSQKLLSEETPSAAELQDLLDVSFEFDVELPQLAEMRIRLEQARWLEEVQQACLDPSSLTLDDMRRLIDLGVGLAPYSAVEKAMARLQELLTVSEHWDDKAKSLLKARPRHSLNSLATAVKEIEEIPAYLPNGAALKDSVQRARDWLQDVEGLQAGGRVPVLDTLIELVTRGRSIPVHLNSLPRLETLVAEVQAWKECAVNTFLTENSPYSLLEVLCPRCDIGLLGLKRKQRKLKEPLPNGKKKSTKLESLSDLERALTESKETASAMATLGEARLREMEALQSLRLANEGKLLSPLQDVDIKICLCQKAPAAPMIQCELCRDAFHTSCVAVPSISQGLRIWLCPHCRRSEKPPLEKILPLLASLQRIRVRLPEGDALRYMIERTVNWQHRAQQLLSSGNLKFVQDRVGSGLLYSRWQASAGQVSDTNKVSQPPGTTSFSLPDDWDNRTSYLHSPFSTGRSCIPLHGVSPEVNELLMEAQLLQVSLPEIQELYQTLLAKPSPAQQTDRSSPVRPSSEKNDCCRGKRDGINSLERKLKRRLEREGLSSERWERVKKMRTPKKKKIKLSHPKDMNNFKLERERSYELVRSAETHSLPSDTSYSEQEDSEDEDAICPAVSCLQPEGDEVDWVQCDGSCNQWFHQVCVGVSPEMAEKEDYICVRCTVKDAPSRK
Outline: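 KDM5BDeltaAP (200nM final) in 50mM HEPES pH 7.5, 0.01% Tween-20 was preincubated with compound for 10 min at room temperature. A substrate mix of 12.5uM H3K4Me3, 25uM a-ketoglutarate, ascorbate, Fe2+, NAD+ and formaldehyde dehydrogenase was then added. NADH fluorescence (340/450 nm) was read initially and after 30 min.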

[6] = system: Zika virus NS2B-NS3 protease (unlinked); assay: Optimization of GU AMC qHTS for Zika virus inhibitors: Unlinked NS2B-NS3 protease assay (AID 1347151); also: nearly all actives have a fitted effect of over 80% in size; also: potency is read from the fitted curve at half-maximal effect
Outline: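 Fluorescence read-out (340 nm ex / 450 nm em) of AMC peptide cleavage, taken immediately and after 15 min at room temperature (~20% conversion). Enzyme was the unlinked NS2B–NS3 complex at 25 nM in Tris pH 8.0 buffer.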

[7] = target: T1, Tyrosine-protein phosphatase non-receptor type substrate 1 (Homo sapiens) + Leukocyte surface antigen CD47 (Homo sapiens); assay: CD47-SIRPalpha protein protein interaction - LANCE assay qHTS validation (AID 1347057; active = well fitted curve in the direction sought with a large enough effect in the signal ratio, with a control signal flat, not every such curve was filed as active; the % refers to the signal ratio; also: 0% is about no effect)
Outline: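 Inhibition of soluble CD47/SIRPalpha ectodomain association by titrated compounds, measured as 665/615 nm time-resolved FRET ratio after sequential 30 min room-temperature incubations.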

[8] = system: Zika virus NS2B-NS3 protease; assay: Primary screen GU AMC qHTS for Zika virus inhibitors (AID 1347154); also: nearly all actives have a fitted effect of over 70% in size; also: potency is read from the fitted curve at half-maximal effect
Outline: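 Unlinked Zika NS2B hydrophilic domain–NS3 protease complex at 25 nM in 10 mM Tris-HCl pH 8.0, 0.01% Tween 20, with an AMC peptide substrate. Fluorescence change (340/450 nm) over 15 min at room temperature, normalized to controls, fitted to 4-parameter Hill.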

[9] = target: T1, Tyrosine-protein phosphatase non-receptor type substrate 1 (Homo sapiens) + Leukocyte surface antigen CD47 (Homo sapiens); assay: CD47-SIRPalpha protein protein interaction - HTRF assay qHTS validation (AID 1347058; active = well fitted curve in the direction sought with a large enough effect in the signal ratio, not every such curve was filed as active; the % refers to the signal ratio; also: 0% is about no effect)
Outline: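 Soluble extracellular domains (6His-CD47, Avi-tag-biotinylated SIRPalpha) in PBS pH 7.4 with 0.05% IGEPAL CA-630. Compounds were preincubated 30 min at RT with CD47 and anti-His-Eu, then SIRPalpha and SAV-XL665 were added. TR-FRET 665/615 ratio.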

[10] = target: Furin (Homo sapiens) (UniProt P09958); assay: Furin counterscreen qHTS for Zika virus inhibitors (AID 1347149); also: potency is read from the fitted curve at half-maximal effect; nearly all actives have a fitted effect of over 70% in size
Sequence of Furin (Homo sapiens) (P09958 whole entry, looked up): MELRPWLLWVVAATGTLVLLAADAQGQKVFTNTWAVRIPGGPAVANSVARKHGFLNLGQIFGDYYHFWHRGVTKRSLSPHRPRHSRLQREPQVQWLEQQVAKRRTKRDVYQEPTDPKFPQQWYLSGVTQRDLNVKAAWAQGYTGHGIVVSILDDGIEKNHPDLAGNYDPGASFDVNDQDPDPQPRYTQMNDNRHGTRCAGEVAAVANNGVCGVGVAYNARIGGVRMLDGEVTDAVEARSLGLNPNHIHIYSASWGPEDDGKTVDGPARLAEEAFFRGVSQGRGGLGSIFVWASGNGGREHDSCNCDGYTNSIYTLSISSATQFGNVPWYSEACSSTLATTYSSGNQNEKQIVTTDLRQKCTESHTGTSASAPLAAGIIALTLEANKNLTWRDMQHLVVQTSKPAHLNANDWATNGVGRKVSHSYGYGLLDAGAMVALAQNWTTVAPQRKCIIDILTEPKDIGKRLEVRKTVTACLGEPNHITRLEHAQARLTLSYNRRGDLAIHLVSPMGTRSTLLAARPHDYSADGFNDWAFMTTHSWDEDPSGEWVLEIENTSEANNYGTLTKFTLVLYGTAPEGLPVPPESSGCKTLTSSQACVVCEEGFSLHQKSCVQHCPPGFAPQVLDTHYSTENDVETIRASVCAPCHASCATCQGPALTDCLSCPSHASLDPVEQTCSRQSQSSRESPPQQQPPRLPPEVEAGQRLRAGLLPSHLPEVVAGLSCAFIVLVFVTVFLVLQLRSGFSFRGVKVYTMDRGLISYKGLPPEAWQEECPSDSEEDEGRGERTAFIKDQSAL
Outline: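 Counterscreen measures cleavage of 2 microM BOC-RVRR-AMC, below its ~15 microM Km, by 5 nM full-length human furin at pH 7.0 after a 15-min compound preincubation. Inhibition derives from the 15-min fluorescence increase at 37C.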

[11] = system: Zika virus NS2B-NS3 protease (linked construct); assay: Confirmatory screen NINDS AMC qHTS for Zika virus inhibitors (AID 1347152); also: potency is read from the fitted curve at half-maximal effect; nearly all actives have a fitted effect of over 70% in size
Outline: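 Linked NS2B-NS3 1 nM, Tris pH 8.0/0.01% Tween 20; cpd 15 min RT dark; + Nle-KRR-AMC 10 µM (Km 18.3 µM); read 0 and 15 min, 340/450 nm; %inh vs controls, 4-param Hill.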

[12] = Vero cells viability qHTS for Zika virus inhibitors (AID 1347167); also: % is scaled to controls: 0 for no effect and ±100 for the full control effect
Outline: (§1)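 qHTS titration; 24-48 h compound exposure, 37 degrees C/5% CO2; DMEM, 4% FBS; CellTiter Glo ATP luminescence.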

[13] = HepG2 cells viability qHTS for Zika virus inhibitors (AID 1347168); also: % is scaled to controls: 0 for no effect and ±100 for the full control effect
Outline: as §1

CC#CCOC(=O)c1c(C)nc2sc3c(c2c1N)CCC(O)C3 (centres undefined)
active: Potency [4] 56.2 µM
inactive: Potency [1] | Potency [2] | Potency [3] | activity, negative = inhibition [5] -10.9%

O=c1cc(-c2ccccc2)[nH]c2nc(Cl)ccc12
active: Potency [4] 79.4 µM | Potency [6] 11.9 µM
inactive: Potency [1] | Potency [3]

N#CC(=C(\N)Sc1ccccc1N)/C(C#N)=C(/N)Sc1ccccc1N
active: Potency [4] 56.2 µM
inactive: Potency [1] | Potency [7] | Potency [2] | activity, negative = inhibition [5] -5.86%

COc1ccc2c(c1)CCC1C2CC[C@@]2(C)C1CC[C@@H]2NCCCCCCN1C(=O)C=CC1=O (some centres undefined)
inactive: Potency [1] | Potency [7] | Potency [3] | Potency [4] | Potency [6] | activity, negative = inhibition [5] -20.3%

NC/C=C\C(=O)O
inactive: Potency [1] | Potency [7] | Potency [2] | Potency [6] | Potency [8] | activity, negative = inhibition [5] 3.97%

CC(=O)O[C@H]1CC2(C)[C@@H](C[C@@H](O)[C@H]3[C@@]4(C)CC[C@@H](O)[C@@H](C)[C@@H]4CC[C@@]32C)C1=C(CCC=C(C)C)C(=O)O (some centres undefined)
inactive: Potency [3] | Potency [4] | Potency [6] | activity, negative = inhibition [5] -4.8%

Cc1cccc(C)c1OCC(N)C(C)C (centres undefined)
inactive: Potency [1] | outcome [9] | Potency [2] | Potency [3] | Potency [6] | activity, negative = inhibition [5] -17.4%
active: Potency [4] 50.1 µM

c1ccc(CN2CCC3(CCCc4ccccc43)CC2)cc1
inactive: Potency [7] | outcome [9] | Potency [2] | Potency [3] | Potency [6] | activity, negative = inhibition [5] -0.246%
active: Potency [4] 50.1 µM

OC1(c2ccc(Cl)cc2)CCN(Cc2c[nH]c3ccccc23)CC1
inactive: Potency [7] | outcome [9] | Potency [2] | Potency [3] | Potency [4] | Potency [6] | Potency [8] | activity, negative = inhibition [5] -0.728%

N[C@@H](CCC(=O)N[C@H](CSN=O)C(=O)NCC(=O)O)C(=O)O
inactive: Potency [7] | Potency [2] | Potency [4] | Potency [6] | activity, negative = inhibition [5] -9.68%

COc1cc(CC(=O)O)ccc1O
inactive: Potency [7] | outcome [9] | Potency [2] | Potency [3] | Potency [4] | Potency [6] | Potency [8] | activity, negative = inhibition [5] -5.93%

CCCn1c(=O)c2[nH]c(-c3ccc(S(=O)(=O)O)cc3)nc2n(CCC)c1=O
inactive: Potency [1] | Potency [2] | activity, negative = inhibition [5] 2090%

COc1ccccc1N1CCN(CCN(C(=O)c2ccc(F)cc2)c2ccccn2)CC1
inactive: Potency [1] | Potency [3] | Potency [4] | Potency [6]

Cn1c(=O)c2[nH]c(-c3ccc(S(=O)(=O)O)cc3)nc2n(C)c1=O
inactive: Potency [1] | Potency [2] | Potency [3] | Potency [6] | activity, negative = inhibition [5] 39.3% | Potency [12] | outcome [13]
active: Potency [4] 12.6 µM | Potency [10] 12.1 µM | Potency [11] 6.81 µM | Potency [8] 5.32 µM

CC(C)NC[C@H](O)COc1cccc2ccccc12
inactive: Potency [1] | outcome [9] | Potency [2] | Potency [3] | Potency [8] | activity, negative = inhibition [5] -12%
